Source: PubChem BioAssay
Activity calls are given as the source filed them.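 The calls were made as follows, unless noted: active = compounds lowering colon cancer cell viability after pretreatment blocking the GSK3B kinase; inactive = the rest.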

Experiments:
[1] = Wnt pathway potentiators raising nuclear beta-catenin – imaging, WNT3A-conditioned medium, mouse C2C12, NPC library, primary screen (AID 1117326; in the data active = nuclear beta-catenin stimulation mostly above about 4.2%, no sharp cut-off; inactive = mostly below about 10%; also: reference of the scale not given here); conditions: stronger effect = higher value
[2] = stimulators of insulin release from INS-1E, primary screen, cell-based, 5 mM glucose, NPC library (AID 1117329;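 active = compound raises insulin release from rat beta cells at 5 mM glucose, no numeric limit stated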; also: reference of the scale not given here); conditions: rat INS-1E insulin secretion, at 10 µM, stronger effect = higher value
[3] = growth inhibition of GSK3B-pretreated HCT116 cells – cell-based, CellTiter-Glo, 0.2 to 20 µM (AID 1117336); conditions: HCT116 viability after GSK3B inhibitor, at 20 µM, stronger effect = higher value
[4] = inhibition of endothelial tube formation, primary screen, imaging, VEGF stimulated, CD31 staining, tube area, NPC library (AID 1117340;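 active = compound that reduces growth-factor-driven endothelial tube area in a mixed cell culture, no cutoff stated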); conditions: VEGF-stimulated ADSC/ECFC co-culture, at 10 µM, stronger effect = higher value
[5] = GLP1 release stimulators, primary, NCI-H716, NPC library (AID 1117341;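 active = compound raises GLP1 secretion from the human gut endocrine cells, with no numeric limit stated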; also: reference of the scale not given here); conditions: NCI-H716 cells, at 10 µM, stronger effect = higher value
[6] = HCT116 colon cancer cell growth inhibition, primary screen, CellTiter-Glo luminescence, NPC library (AID 1117342;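 active = compounds that lower survival of HCT116 colon cancer cells in the luminescence readout, no numeric limit stated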); conditions: at 20 µM (top of the series)
[7] = reduced SW480 viability measured with CellTiter-Glo, NPC library, primary (AID 1117343;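 active = compounds that lower viability of the colon cancer cells in the luminescence readout, with no numeric limit stated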); conditions: CellTiter-Glo luminescence; at 20 µM (top of the series)
[8] = NPC library primary testing for decreased DLD-1 cell viability via CellTiter-Glo (AID 1117346;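 active = compounds that lower survival of DLD-1 colon cancer cells in the luminescence readout, no cutoff given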); conditions: DLD-1 viability, CellTiter-Glo luminescence; at 20 µM (top of the series)

SMILES | nuclear beta-catenin stimulation ([1]; at 10 µM) | nuclear beta-catenin stimulation ([1]; stimulation, at 2 µM) | insulin secretion stimulation [2] | viability decrease [3] | tube area decrease [4] | GLP1 secretion stimulation [5] | inhibition of viability [6] | viability decrease (inhibition) [7] | viability decrease (inhibition) [8]
CO[C@@H]1[C@@H](OC)[C@H](C)[C@@](O)(CC(=O)O)O[C@H]1[C@H](C)[C@H]1O[C@@]2(CC[C@@](C)([C@H]3CC[C@@](C)([C@@H]4O[C@@H]([C@H]5O[C@](C)(O)[C@H](C)C[C@@H]5C)C[C@@H]4OC4C[C@H](OC)[C@@H](OC)[C@H](C)O4)O3)O2)C[C@H](O)[C@H]1C (some centres not stated) | -1.1% (inactive) | 10.6% | 5.4% (inactive) | 79.8% (active) | 111% (active) | 15% (inactive) | 66.7% (active) | 128% (active) | 96.7% (active)
O=C(O)COc1nn(Cc2ccccc2)c2ccccc12 | -0.5% (inactive) | 2.2% | -0.7% (inactive) | 3.8% (inactive) | -13% (inactive) | 1.7% (inactive) | 8.1% (inactive) | 12.1% (inactive) | 8.6% (inactive)
O=C1c2ccccc2CCc2ccccc21 | 0.9% (inactive) | -0.9% | 2.7% (inactive) | 7% (inactive) | -5.3% (inactive) | -1.2% (inactive) | 4.6% (inactive) | -8.4% (inactive) | 9.1% (inactive)
CCOC(=O)C(=O)c1csc(NC=O)n1 | -0.7% (inactive) | -0.8% | 2.4% (inactive) | -15.5% (inactive) | -9.4% (inactive) | -2% (inactive) | 1.1% (inactive) | -10.2% (inactive) | 7.8% (inactive)
N#CC1(c2ccc(F)cc2)CCC(=O)CC1 | -0.7% (inactive) | -2.1% | 2.2% (inactive) | 5.9% (inactive) | 0.9% (inactive) | 1.7% (inactive) | 8.6% (inactive) | 3.1% (inactive) | -1.9% (inactive)
CCOC(=O)C(=O)CCc1ccccc1 | 0.7% (inactive) | 2% | 2.2% (inactive) | -4.7% (inactive) | -7.2% (inactive) | 5% (inactive) | 10.3% (inactive) | -2.4% (inactive) | 1% (inactive)
CCOC(=O)c1cc(=O)c2c(OCC(COc3cccc4oc(C(=O)OCC)cc(=O)c34)OC(=O)[C@@H](N)CCCCN)cccc2o1 | 0.5% (inactive) | 1.2% | -1.2% (inactive) | -30% (inactive) | 4.5% (inactive) | 7.5% (inactive) | -25.1% (inactive) | -75% (inactive) | -11.5% (inactive)
Nc1nc2ccccc2n1Cc1ccc(F)cc1 | 0.8% (inactive) | -2% | 0.8% (inactive) | 56.4% (active) | 15.1% (inactive) | -0.6% (inactive) | 74.9% (active) | 84% (active) | 43% (inactive)
